These results are taken from PubChem BioAssay (NCATS).

SMILES strings stand for the structures. Several values for one entry are separate records, joined by “and”; a condition that tells them apart may be missing. Equal entries are not always repeated. Records with an inconclusive call do not appear. Activity calls are given as the source filed them. Unless noted, the call rests on the fitted dose curve; in most records, active means well fitted curve in the direction sought with a large enough effect; inconclusive means small, poorly fitted or top-dose-only effect, or another doubt; inactive means no such curve, though single readings can be large; an effect the other way counts as inactive or inconclusive.

Experiment [1] can be described thus: Primary qHTS for inhibitors of nuclear receptor binding SET domain protein 2 (NSD2) in an RCH-ACV wild type WT cells (2C) (AID 1645877; further: nearly all actives have a fitted effect of over 70% in size; further: potency means the concentration at half of the fitted maximal effect). (In qHTS, concentration-response curves come from the screen itself.)
For experiment [2], the target named is Catechol O-methyltransferase (Homo sapiens) (UniProt P21964). Kind of experiment: Confirmatory Screen for Target Class Profiling of Small Molecule Inhibitors of Methyltransferases (AID 1745852; calls by dose curve; further: potency means the concentration at half of the fitted maximal effect; on activity change, negative = inhibition: on the % scale 0 is the no-effect control and ±100 the full control effect). The conditions noted are these: MTase-Glo luminescence, SAH detection, recombinant enzyme; measured here: COMT max response; stronger effect = lower value.
Experiment [3] deals with Guanidinoacetate N-methyltransferase (Homo sapiens) (UniProt Q14353). The description is as above. The conditions noted are these: activity change, negative = inhibition: at 57.3 µM (top of the series) unless noted.
Experiment [4] concerns the target Nicotinamide N-methyltransferase (Homo sapiens) (UniProt P40261). The experiment is described as above. To be noted: MTase-Glo luminescence, SAH detection, recombinant enzyme; measured here: NNMT max response; stronger effect = lower value.
Experiment [5] addresses Phenylethanolamine N-methyltransferase (Homo sapiens) (UniProt P11086). Described as above. The conditions noted are these: MTase-Glo luminescence, SAH detection, recombinant enzyme; measured here: PNMT max response; stronger effect = lower value.
Experiment [6] has as its target Glutathione peroxidase 1 (Homo sapiens) (UniProt P07203). Briefly: Primary qHTS Assay for Inhibitors of Recombinant Selenoprotein Glutathione Peroxidase 1 (GPX1) (AID 1845191). Further: nearly all actives have a fitted effect of over 65% in size. The procedure, abridged:
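GPX1 10 nM, GR 100 nM, GSH 1 mM, NADPH 0.5 mM, CHP 0.5 mM (final). 30-min cpd preincubation, RT. Ex340/Em450 read t=0, t=15 min.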

Experiment [7] has as its target Phospholipid hydroperoxide glutathione peroxidase GPX4 (Homo sapiens) (UniProt P36969). Kind of experiment: Primary qHTS Assay for Inhibitors of Recombinant Selenoprotein Glutathione Peroxidase 4 (GPX4) (AID 1845192). Further: nearly all actives have a fitted effect of over 65% in size. On activity change, negative = inhibition: on the % scale 0 is the no-effect control and ±100 the full control effect. In a few lines:
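qHTS, GR-coupled: GPX4 200 nM + cpd 30 min RT → GSH 1 mM, NADPH 0.5 mM, GR 100 nM → CHP 0.5 mM start; fluor 340/450 at t0 and t15 min; no-enzyme wells as control.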

For experiment [8], the target named is Luciferin 4-monooxygenase (Photinus pyralis) (UniProt P08659). Briefly: Primary firefly luciferase (FLuc) qHTS assay for identification of artifact compounds. (AID 1845220). Further: nearly all actives have a fitted effect of over 60% in size.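 On activity change, negative = inhibition: plate controls were DMSO vehicle for no effect and no enzyme for full effect.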 In a few lines: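 qHTS, 15 min compound preincubation with substrate (10 uM luciferin, 10 uM ATP) at RT, then 10 nM FLuc; 5 min; luminescence; % inhibition vs no-enzyme/DMSO controls, 4-parameter Hill fit.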

Experiment [9] in a line: Primary fluorescence-based thiol-reactive (MSTI) qHTS assay for identification of artifact compounds. (AID 1845221). Further: nearly all actives have a fitted effect of over 65% in size. Further: potency means the concentration at half of the fitted maximal effect. The procedure, abridged: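 Thiol-reactive compounds detected by quenching of 4 uM MSTI fluorescence (525/598 nm) after 1 h room-temperature dark incubation in PBS pH 7.4, 2% DMSO. qHTS titration; percent inhibition Hill-fitted against Acetyl-MSTI/MSTI controls.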

For experiment [10], the system named is Nanoluciferase (engineered Oplophorus gracilirostris luciferase). Kind of experiment: Primary Nanoluciferase (NLuc) qHTS assay for identification of artifact compounds. (AID 1845222). The procedure, abridged:
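Luminescence read-out of secreted NLuc in S16 cell conditioned medium (1:55); compounds tested with 15 min RT preincubation, then Nano-Glo substrate 1:100, 5 min. % inhibition vs no-enzyme and DMSO controls, 4-parameter Hill fit.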

The nature of experiment [11]: Primary redox qHTS assay for identification of artifact compounds. (AID 1845223).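 Further: 0% = DMSO and 100% = reference compound.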 The procedure, abridged: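 Redox-cycling detection via DTT (250 uM final) oxidation coupled to Amplex Red (25 uM)/HRP (250 mU/mL) in HBSS. 15 min preincubation plus 30 min after DTT, room temperature. Ex/Em 525/598 nm; 4-parameter Hill fit against DMSO and 10 uM DA3003.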
Experiment [12] in a line: NCATS anti-infectives library activity on HEK293 viability as a counter-qHTS vs the C. elegans viability qHTS (AID 1745854). Further: on the % scale 0 is the no-effect control and ±100 the full control effect. The procedure, abridged: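 CellTiter-Glo luminescence, read on a CCD imager, scored viability of HEK293 cells after 24 hr compound exposure at 37C. Library tested in several concentrations, 1:5 steps, up to 41.7 uM; digitonin served as control.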

A short description of experiment [13]: NCATS anti-infectives library activity on the primary C. elegans qHTS viability assay (AID 1745855; calls by dose curve; further: potency means the concentration at half of the fitted maximal effect). The procedure, abridged:
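Titration-based screen in worms: eggs hatched overnight in M9, L1 larvae fed TOP10 capsules in S medium with compound, incubated 21 °C for 7 days; fluorescent objects gated by size and intensity at days 0, 3 and 7.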

Sequence of Phospholipid hydroperoxide glutathione peroxidase GPX4 (Homo sapiens) (P36969 whole entry, looked up): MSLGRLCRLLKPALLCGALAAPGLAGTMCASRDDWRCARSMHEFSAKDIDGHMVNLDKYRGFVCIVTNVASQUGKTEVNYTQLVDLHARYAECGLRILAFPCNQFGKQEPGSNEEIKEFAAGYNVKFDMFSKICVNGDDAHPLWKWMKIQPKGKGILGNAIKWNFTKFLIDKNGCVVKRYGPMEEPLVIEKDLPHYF
Sequence of Catechol O-methyltransferase (Homo sapiens) (P21964 whole entry, looked up): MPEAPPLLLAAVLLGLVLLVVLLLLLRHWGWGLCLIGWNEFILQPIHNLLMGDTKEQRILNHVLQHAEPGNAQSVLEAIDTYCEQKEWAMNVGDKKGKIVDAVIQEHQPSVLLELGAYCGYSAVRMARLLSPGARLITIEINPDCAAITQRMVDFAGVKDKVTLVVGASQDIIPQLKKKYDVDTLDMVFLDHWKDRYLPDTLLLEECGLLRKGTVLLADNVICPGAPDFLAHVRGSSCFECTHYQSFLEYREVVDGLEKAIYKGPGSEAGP
Sequence of Nicotinamide N-methyltransferase (Homo sapiens) (P40261 whole entry, looked up): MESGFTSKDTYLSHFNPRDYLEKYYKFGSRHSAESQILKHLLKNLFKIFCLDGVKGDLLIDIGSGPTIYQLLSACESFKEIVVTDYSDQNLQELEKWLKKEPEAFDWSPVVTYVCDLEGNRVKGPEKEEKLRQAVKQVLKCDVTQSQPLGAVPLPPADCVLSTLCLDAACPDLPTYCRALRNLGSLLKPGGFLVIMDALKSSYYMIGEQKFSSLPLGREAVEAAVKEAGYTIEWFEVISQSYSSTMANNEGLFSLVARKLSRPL
Sequence of Phenylethanolamine N-methyltransferase (Homo sapiens) (P11086 whole entry, looked up): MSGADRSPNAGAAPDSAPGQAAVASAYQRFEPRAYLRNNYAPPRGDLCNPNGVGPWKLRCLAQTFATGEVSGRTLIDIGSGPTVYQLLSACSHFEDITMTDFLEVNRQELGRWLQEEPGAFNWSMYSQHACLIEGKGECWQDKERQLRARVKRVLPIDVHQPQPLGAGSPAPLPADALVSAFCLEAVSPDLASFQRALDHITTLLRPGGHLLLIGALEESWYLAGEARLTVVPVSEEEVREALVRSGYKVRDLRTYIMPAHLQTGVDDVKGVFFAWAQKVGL
Sequence of Glutathione peroxidase 1 (Homo sapiens) (P07203 whole entry, looked up): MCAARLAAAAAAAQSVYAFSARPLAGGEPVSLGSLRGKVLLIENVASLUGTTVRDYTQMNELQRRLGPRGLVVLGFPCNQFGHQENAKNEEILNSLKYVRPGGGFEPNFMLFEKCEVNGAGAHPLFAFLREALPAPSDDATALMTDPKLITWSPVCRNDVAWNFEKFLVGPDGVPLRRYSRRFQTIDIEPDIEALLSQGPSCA

Consider `CCOC(=O)CCN(C(=O)c1ccc2c(c1)nc(CNc1ccc(C(=N)N)cc1)n2C)c1ccccn1`, for which the Potency entry in experiment [1], in experiment [6], in experiment [7], in experiment [8], in experiment [9] and in experiment [10] was “inactive” each time. Besides, in experiment [11], the Potency entry is “inactive”. For the same compound, the results for the activity in experiment [2], in experiment [4] and in experiment [5] were -3.92%, -8.7% and 0.0478%, respectively. Further, in experiment [3], the activity change, negative = inhibition was 2.12%.
`CN(C)C/C=C/C(=O)Nc1cccc(C(=O)Nc2ccc(Nc3nccc(-c4cccnc4)n3)cc2)c1`: the Potency in experiment [1] was 578 nM (active). Further, the activity in experiment [2] is -2.53%; in [4] it was -7.5%; in experiment [5] it was 1.39%. The activity change, negative = inhibition in experiment [3] is 0.0986%. Further, the Potency result in [6], in [7], in experiment [8], in experiment [9], in experiment [10] and in experiment [11] was “inactive” each time.
Consider `CCC(C)C(=O)OC1CC(O)C23C4OCC5(C(O)CC2C1(C)C(O)O4)C3C(=O)C(O)C1(C)C(O)(c2ccoc2)CC2OC251` (stereo not given), for which, in [1], the Potency was 76.5 nM (active). Also, the activity in experiment [2] was -73%; in [4], -4.23%; in experiment [5], -2.09%. In addition, the activity change, negative = inhibition in [3] is -8.15% [at 19.1 µM]. Also, the Potency entry in [6], in [7], in experiment [8], in experiment [9], in experiment [10] and in [11] was “inactive” throughout.
On to `COc1cc(N2CCC(N3CCN(C)CC3)CC2)ccc1Nc1ncc(Cl)c(-c2c[nH]c3ccccc23)n1`, for which the Potency in experiment [1] is 1840 nM (active); in experiment [3], 24.1 µM (active); in experiment [9], 1.68 µM (active). Besides, the activity in experiment [2] was -23.6%; in experiment [4] it was -32.6%; in experiment [5], -23.1%. For the same compound, the Potency result in experiment [6], in experiment [7], in [8] and in experiment [10] was “inactive” throughout.
`CC(Oc1cc(-n2cnc3ccc(CN4CCN(C)CC4)cc32)sc1C(N)=O)c1ccccc1C(F)(F)F` (stereo not given): the Potency in [1] was 649 nM (active); in experiment [3] it was 30.4 µM (active). The results for the activity in [2], in experiment [4] and in experiment [5] were -36.6%, -27.1% and -38.1%, respectively. Moreover, the Potency result in [6], in experiment [7], in experiment [8], in [9], in experiment [10] and in experiment [11] was “inactive” throughout.
In the case of `CCOc1cc2ncc(C#N)c(Nc3ccc(F)c(Cl)c3)c2cc1NC(=O)/C=C/CN(C)C`, the Potency is 1.03 µM (active) and 590 nM (active) in experiment [1]; 4.82 µM (active) in experiment [3]; 14.5 µM (active) in experiment [13]. The results for the activity in experiment [2], in experiment [4] and in experiment [5] were -96.3%, -82.7% and -97.3%, respectively. Besides, the Potency entry in [12], in [6], in [7], in [8], in experiment [9] and in experiment [10] was “inactive” in each case. Further, the Potency entry in experiment [11] was “inactive”.
As to `CCN1CCN(Cc2ccc(Nc3ncc(F)c(-c4cc(F)c5nc(C)n(C(C)C)c5c4)n3)nc2)CC1`, the Potency in [1] was 649 nM (active) and 417 nM (active); in experiment [3], 15.2 µM (active). The activity in [2] was -78.7%; in [4], -61.4%; in experiment [5] it was -75%. Also, the Potency result in experiment [6], in experiment [7], in [8], in experiment [9] and in experiment [10] was “inactive” throughout.
Take `CC1=C(CCC(C)O[C@@H]2O[C@H](CO)[C@@H](O)[C@H](O)[C@H]2O)C(C)(C)CCC1=O` (stereo not given in full): the Potency result in experiment [1], in experiment [6], in experiment [7], in [8], in experiment [10] and in experiment [11] was “inactive” in each case. The activity was -64% in experiment [2], -4.03% in experiment [4] and -0.201% in experiment [5]. The activity change, negative = inhibition in experiment [3] is -3.78%. Moreover, the Potency in experiment [9] was 6.56 µM (active).
As for `CNC(=O)c1ccccc1Nc1nc(Nc2ccc(N3CCNCC3)cc2)ncc1Cl`, the Potency result in [1], in experiment [6], in experiment [7], in experiment [8], in [10] and in [11] was “inactive” in each case. Moreover, the values for the activity in [2], in experiment [4] and in experiment [5] were -21.5%, -58.7% and -30.9%, respectively. Moreover, in experiment [3], the activity change, negative = inhibition was -14.2%. Further, in experiment [9], the Potency is 3.36 µM (active).
With `COc1cccc(-c2cc(NCc3ccc4c(c3)OCO4)nc(N)n2)c1`, the Potency in experiment [1] was 163 nM (active). The activity is -1.69% in [2], -16.1% in experiment [4] and -2.8% in experiment [5]. Also, the activity change, negative = inhibition in [3] came to 0%. Moreover, the Potency result in [6], in experiment [7], in experiment [8], in [9], in experiment [10] and in experiment [11] was “inactive” each time.
Take `CC/C=C\CCO[C@@H]1O[C@H](CO)[C@@H](O)[C@H](O)[C@H]1O`: the Potency entry in experiment [1], in experiment [6], in [7], in [8], in [10] and in [11] was “inactive” in each case. The activity was -74.1% in experiment [2], 1.9% in experiment [4] and 0.287% in experiment [5]. Besides, in [3], the activity change, negative = inhibition was found to be 0%. Besides, in experiment [9], the Potency is 5.97 µM (active).
Consider `CC1=CC(=O)C2(OC3OC(C)C(O)C(OC(=O)/C=C/c4ccccc4)C3O)C=COC(OC3OC(CO)C(O)C(O)C3O)C12` (stereo not given), for which the Potency entry in [1], in experiment [6], in experiment [7], in [8], in experiment [10] and in experiment [11] was “inactive” each time. For the same compound, the activity was -48.2% in [2], -1.08% in [4] and 1.5% in experiment [5]. Besides, in experiment [3], the activity change, negative = inhibition was -2.18% [at 19.1 µM]. The Potency in experiment [9] is 1.41 µM (active).
Turning to `CN(C)C/C=C/C(=O)Nc1cccc(C(=O)Nc2cccc(Nc3ncc(Cl)c(-c4c[nH]c5ccccc45)n3)c2)c1`, in [1], the Potency is 72.8 nM (active) and 132 nM (active). Also, the activity was -3.58% in experiment [2], -56% in experiment [4] and -9.06% in experiment [5]. Further, the activity change, negative = inhibition in [3] turned out to be 1.16%. Further, the Potency entry in experiment [6], in experiment [7], in experiment [8], in experiment [9], in experiment [10] and in [11] was “inactive” in each case.
Regarding `COc1cc2c(cc1O)CC[C@H]1[C@@H]2CC[C@]2(C)[C@H](O)CC[C@@H]12`, the Potency in [1] is 916 nM (active). For the same compound, the activity in experiment [2] is -76.8%; in experiment [4], -2.72%; in [5], -7.82%. Besides, the activity change, negative = inhibition in [3] turned out to be 0.377%. For the same compound, the Potency entry in experiment [6], in experiment [7], in experiment [8], in experiment [9], in experiment [10] and in experiment [11] was “inactive” each time.
`C[C@@H](Oc1cc(-n2cnc3ccc(OC4CCN(C)CC4)cc32)sc1C(N)=O)c1ccccc1C(F)(F)F`: the Potency in [1] was 25.8 nM (active); in experiment [3], 24.1 µM (active). In addition, the figures for the activity in [2], in experiment [4] and in experiment [5] were -76.5%, -64.9% and -73.6%, respectively. The Potency result in experiment [6], in experiment [7], in experiment [8], in [9] and in experiment [10] was “inactive” each time.
For `C/C=C/c1cc(OC)c2c(c1)[C@@H](C)[C@@H](c1ccc(O)c(OC)c1)O2`, the Potency in experiment [1] is 14200 nM (active). The activity was -61.3% in [2], -7.01% in experiment [4] and -5.03% in [5]. Further, the activity change, negative = inhibition in [3] was -6.75%. Moreover, the Potency entry in [6], in experiment [7], in experiment [8], in [9], in [10] and in experiment [11] was “inactive” throughout.
